# Several values for one entry are separate records, joined by “and”; a condition that tells them apart may be missing. Equal entries are not always repeated. A structure can be active in one record and inactive in another. Activity calls are given as the source filed them. How the source made its calls: active means hit-call score of the fitted dose curve at least 0.9, where 1 is the maximum; inactive means score below 0.9.
# Assay: ATG_PBREM_CIS: Attagene CIS-FACTORIAL HepG2 Assay for human Phenobarbital-responsive Enhancer Module (PBREM) (AID 2282955)
# Conditions: HepG2 PBREM cis-reporter, Attagene multiplexed transcription; actives raise or lower the signal
# Method: ATG_CIS is a cell-based, multiplexed-readout assay that uses HepG2, a human liver cell line, with measurements taken at 24 hours after chemical dosing in a 24-well plate.ATG_PBREM_CIS is one of 52 assay component(s) measured or calculated from the ATG_CIS assay. It is designed to make measurements of mRNA induction, a form of inducible reporter, as detected with fluorescence intensity signals by Reverse transcription polymerase chain reaction (RT-PCR) and Capillary electrophoresis technology.Data from the assay component ATG_PBREM_CIS was analyzed into 1 assay endpoint. This assay endpoint, ATG_PBREM_CIS, was analyzed with bidirectional fitting relative to DMSO as the negative control and baseline of activity. Using a type of inducible reporter, measures of mRNA for gain or loss-of-signal activity can be used to understand the reporter gene at the transcription factor-level as they relate to the gene NR1I3. Furthermore, this assay endpoint can be referred to as a primary readout, because this assay has produced multiple assay endpoints where this one serves a reporter gene function. To generalize the intended target to other relatable targets, this assay endpoint is annotated to the nuclear receptor intended target family, where the subfamily is non-steroidal.
# Human liver HepG2 cells are transiently transfected with multiple reporter transcription units (MRTUs) in 6-well plates using FuGene 6 reagent (Roche; 3 ml FuGene/1 mg DNA). The MRTU constructs are regulated by a cis-regulating element (promoter). […] A major difference between the CIS and TRANS system is that in CIS activities of endogenous TFs are measured, whereas the TRANS assay evaluates changes in activities of exogenous, chimeric NR-Gal4 proteins. […] At the end of 24 hour incubation, total RNA was isolated using TriZol reagent (Invitrogen). The isolated RNA is then reverse-transcribed using oligo(dT) primer and Mo-MLV reverse transcriptase (Invitrogen) with DNAse I (Ambion) treatment for 30 min. The one-tenth of the produced cDNA was amplified by PCR using Taq DNA polymerase (Invitrogen) and two reporter sequence-specific primers. The PCR products were fluorescently labeled by primer extension with 6-arboxyfluorescein (6-FAM) 5'-labeled reporter sequence-specific primer (2 min at 95 C, 20 s at 68 C and 10 min at 72 C) and these products were digested with 5U of HpaI (New England Biolabs) for 2h at 37 C. The fragments were purified using Qiaquick PCR columns (Qiagen), analyzed on an ABI 3130xL genetic analyzer (Applied Biosystems) with peak positions identified by using a set of X-rhodamine (ROX)-labeled MapMarker1000 molecular weight standards (BioVentures). The raw capillary electrophoresis data was processed using Attagraph software (Attagene).
Structure (SMILES),outcome,AC50
O=S1OCC2C(CO1)C1(Cl)C(Cl)=C(Cl)C2(Cl)C1(Cl)Cl (stereo not given),inactive,
CNC(=O)Oc1cccc(N=CN(C)C)c1,inactive,
N#Cc1c(Cl)c(Cl)c(Cl)c(C#N)c1Cl,inactive,
CCc1ccc(C(=O)NN(C(=O)c2cc(C)cc(C)c2)C(C)(C)C)cc1,inactive,
CC1(c2ccc(Oc3ccccc3)cc2)OC(=O)N(Nc2ccccc2)C1=O (stereo not given),inactive,
CNC(=O)CSP(=S)(OC)OC,inactive,
O=C(Nc1ccccc1)Nc1cnns1,inactive,
COC(=O)c1ccccc1CS(=O)(=O)NC(=O)Nc1nc(OC)cc(OC)n1,inactive,
C#CCN1C(=O)COc2cc(F)c(N3C(=O)C4=C(CCCC4)C3=O)cc21,inactive,
CNC(=O)Oc1ccccc1OC(C)C,inactive,
CN1CSC(=S)N(C)C1,inactive,
CC(C)(C)C(O)/C(=C\c1ccc(Cl)cc1Cl)n1cncn1 (stereo not given),inactive,
CC(C)(C)C(O)C(Oc1ccc(Cl)cc1)n1cncn1 (stereo not given),inactive,2.82 µM (active) and 5.04 µM (active) and 7.04 µM (active)
CC[C@H](C)[C@H]1O[C@]2(C=C[C@@H]1C)C[C@@H]1C[C@@H](C/C=C(\C)[C@@H](O[C@H]3C[C@H](OC)[C@@H](O[C@H]4C[C@H](OC)[C@@H](O)[C@H](C)O4)[C@H](C)O3)[C@@H](C)/C=C/C=C3\CO[C@@H]4[C@H](O)C(C)=C[C@@H](C(=O)O1)[C@]34O)O2 (tested in a mixture with another compound),inactive,
Oc1cc(Cl)ccc1Oc1ccc(Cl)cc1Cl,inactive,2.91 µM (active) and 3.38 µM (active) and 17.3 µM (active)
O=[N+]([O-])c1c(Cl)c(Cl)c(Cl)c(Cl)c1Cl,inactive,
[2H]C1([2H])[n+]2ccccc2-c2cccc[n+]2C1([2H])[2H],inactive,
O=C1c2ccccc2C(=O)N1SC(Cl)(Cl)Cl,inactive,
CCOCN(C(=O)CCl)c1c(C)cccc1CC,inactive,

Structure (SMILES),outcome,AC50
CNC(=O)/C=C(\C)OP(=O)(OC)OC,inactive,
Cc1[nH]c(=O)n(C(C)(C)C)c(=O)c1Cl,,80.8 µM (active)
CCOC1Oc2ccc(OS(C)(=O)=O)cc2C1(C)C (stereo not given),,34 µM (active)
COc1cc(OC)nc(NC(=O)NS(=O)(=O)c2cc(NC=O)ccc2C(=O)N(C)C)n1,inactive,
O=C(O)CCCOc1ccc(Cl)cc1Cl,inactive,
COP(=S)(OC)Oc1ccc([N+](=O)[O-])cc1,inactive,
CCOc1nc(NC)nc(NC(=O)NS(=O)(=O)c2ccccc2C(=O)OC)n1,inactive,
N#CN,inactive,
OCCOc1ccccc1,inactive,
Clc1ccccc1-c1nnc(-c2ccccc2Cl)nn1,inactive,
CCCN(CCC)c1c([N+](=O)[O-])cc(C(F)(F)F)cc1[N+](=O)[O-],inactive,
C[C@H]1[C@H](c2ccc(Cl)cc2)SC(=O)N1C(=O)NC1CCCCC1,,27.2 µM (active)
COC(=O)c1ccccc1S(=O)(=O)NC(=O)N(C)c1nc(C)nc(OC)n1,inactive,
Oc1ccc(Cl)cc1Cc1ccccc1,inactive,13.6 µM (active)
CC(C)N(C(=O)COc1nnc(C(F)(F)F)s1)c1ccc(F)cc1,,11.5 µM (active)
CCC(C)(C)C(=O)OC1=C(c2ccc(Cl)cc2Cl)C(=O)OC12CCCCC2,inactive,
COc1nn(CSP(=S)(OC)OC)c(=O)s1,,50 µM (active)
CC1(C)C(C=C(Cl)Cl)C1C(=O)OC(C#N)c1ccc(F)c(Oc2ccccc2)c1 (stereo not given),inactive,

# — PubChem BioAssay (EPA / NIEHS)
